Source: PubChem BioAssay (National Center for Advancing Translational Sciences (NCATS))
Pf growth 48h: P. falciparum growth inhibition at 48 hours (one generation); P. falciparum luciferase growth in erythrocytes, 48 h; Potency, µM (highest dose often 28.7 µM), inactives show at the highest dose activity change, negative = inhibition, hits mostly inhibitors; 310,000 compounds, 5.9% hits; AID 504832; further: on the % scale 0 is the no-effect control and ±100 the full control effect
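Luciferase-expressing parasites in RBCs, 2% Hct / 0.1% parasitemia final; RPMI 1640 + 0.5% Albumax; 37 C, 5% CO2, one generation; luminescence read-out, lower signal = inhibition.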
SARS PLpro yeast: SARS-CoV PLP inhibition in yeast; S. cerevisiae expressing SARS-CoV PLpro, growth rescue; Potency, µM (top dose mostly 32.9 µM), for the others: top-dose activity, positive = growth rescue, actives largely listed as activators; 330,000 compounds, 0.19% hits; AID 485353; calls by dose curve; further: 0% is about no effect; nearly all actives have a fitted effect of over 55% in size
AMA1 RON2 block: inhibitors of Plasmodium falciparum AMA1-RON2 interaction | AlphaScreen AMA1-biotinylated RON2 peptide binding | Potency, µM (highest dose often 58.2 µM), for the others: at the highest dose activity change, negative = inhibition, actives largely listed as inhibitors | 360,000 compounds, 0.2% hits | AID 720542;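 further: 0% = vehicle wells and -100% = peptide control; nearly all actives have a fitted effect of over 45% in size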
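AMA1 (3D7) with his tag at 25 nM final met compounds first, then biotinylated RON2 peptide at 25 nM; detection used donor plus acceptor beads, 10 µg/mL apiece, read by AlphaScreen after 30 min at room temperature.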
Pf growth 96h: inhibits malaria parasite growth, 96 h; P. falciparum luciferase reporter growth, 96 h; Potency, µM (series often up to 28.7 µM), without a hit: at the top dose activity change, negative = inhibition, usual class: inhibitors; 320,000 compounds, 6.9% hits; further: on the % scale 0 is the no-effect control and ±100 the full control effect
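Luminescence readout: decreased luciferase signal marks inhibited growth of reporter-expressing P. falciparum in infected red cells (2% hematocrit, 0.05% parasitemia final), exposed to compound two generations (96 h, 37 C, 5% CO2).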
* marks the source's active call; other numbers are inactive results; ? = inconclusive; / = not tested or not shown; [ ] = another dose, or the depositor's remark. This is a sample that favours compounds with a hit; in the whole collection about 9.4% have one here. Unless noted, the call rests on the fitted dose curve; in most records, active means well fitted curve in the direction sought with a large enough effect; inconclusive means small, poorly fitted or top-dose-only effect, or another doubt; inactive means no such curve, though single readings can be large; an effect the other way counts as inactive or inconclusive. Potency means the concentration at half of the fitted maximal effect.

SMILES | Pf growth 48h | SARS PLpro yeast | AMA1 RON2 block | Pf growth 96h
COc1ccccc1NS(=O)(=O)c1cc(C(=O)N2CCCC2)ccc1F | 3.29µM* | -0.6% | 0.0% | ?
CN(Cc1ccccc1)C1=CC(=[N+]2CCCC2)CC(C)(C)C1 | 0.928µM* | 0.1% | 3.1% | 0.586µM*
Cc1cc(C)c2nc(N(CCCN(C)C)C(=O)c3ccc4c(c3)OCCO4)sc2c1 | 10.4µM* | -2.7% | ? | 7.38µM*
COc1cc(/C=C(/C#N)c2nc3ccccc3[nH]2)ccc1OC(=O)c1ccco1 | 30.2% | -7.7% | 2.4% | 23.9%
Cc1cc(C)nc(-n2ncc3c2CC(c2cccc(Cl)c2)CC3=O)n1 (stereo not given) | ? | -4.5% | 19.5% | 4.15µM*
COc1ccc(NC(=O)C2CCC(C(C)(C)C)CC2)cc1S(=O)(=O)N1CCOCC1 (stereo not given) | ? | 0.8% | 0.0% | 13.1µM*
Cc1cnc(CN2CCCC(C(=O)c3ccc4c5c(cccc35)CC4)C2)[nH]1 (stereo not given) | ? | -1.3% | 34.2% | ?
CS(=O)(=O)N(Cc1cc2ccccc2[nH]c1=O)C1CCCCC1 | -8.9% | 2.5% | -9.9% | -16.5%
Cc1ccc(OCCCCN(C)Cc2ccccc2)c(Br)c1 | ? | -23.4% | -2.8%[11.6 µM] | 43.6%
CCOc1ccccc1NC(=O)COc1coc(CN2CCc3ccccc32)cc1=O | 11.7µM* | -3.3% | ? | ?
CCOC(=O)c1c(C)c(C(=O)NCCCOC(C)C)c(C)n1C | 7.9% | 2.6% | 41.9% | 89.6%
C#CCOCCOCCOCCNc1nc(N2CCN(C(=O)CCCCCCCCCCNC(=O)[C@H](CCCCN)n3cc(CCO)nn3)CC2)nc(N2CCN(C(=O)CCCCCCCCCCNC(=O)[C@H](CCCCN)n3cc(CCCC(=O)O)nn3)CC2)n1 | ? | -5.3% | ? | ?
O=C(C1CCC1)N1CCN(c2ccnc3cc(Cl)ccc23)CC1 | 13.1µM* | 0.9% | -6.2% | 10.4µM*
O=c1[nH]c(Cc2ccc(F)cc2)nc2scc(-c3ccc(F)cc3)c12 | -1.6% | ? | 20.5% | ?
O=C(NCc1nnc(SCc2ccc(C(F)(F)F)cc2)n1-c1ccccc1)C12CC3CC(CC(C3)C1)C2 | ? | -15.0% | 4.6% | 1.65µM*
COc1ccc(O[C@H]2C=C[C@@H](c3ccccc3)O[C@@H]2COC(=O)CCC(C)=NO[C@@H]2O[C@H](COC(C)=O)[C@@H](OC(C)=O)[C@H](OC(C)=O)[C@H]2OC(C)=O)cc1 | -4.7% | 3.8% | / | ?
O=C(C1=C(c2ccccc2)C(=O)c2ccccc2C1=O)c1ccccc1 | 1.47µM* | 10.8% | ? | 27.7%
CCCN1CCN(c2nc(-c3cccs3)nc3ccccc23)CC1 | ? | -2.2% | -22.0% | ?
CC(C)(C)OC(=O)N1CC2Cc3[nH]c(=O)ccc3C(C2)C1 (stereo not given) | 6.5% | 3.4% | 9.9% | -7.9%
C=CCN1C(=O)CN=C1Nc1ccc(F)cc1 | 10.4µM* | 1.1% | 9.8% | ?
CCC(C)NC(=O)c1cn(CC)c2ccc(S(=O)(=O)N3CCCCCC3)cc2c1=O (stereo not given) | ? | 0.7% | 32.1% | 13.1µM*
CC(=O)c1ccc(Nc2c3c(c(C#N)c4nc5ccccc5n24)CCC3)cc1 | 3.29µM* | -2.5% | / | 216.1%
Cc1ccc(O)c(-c2[nH]ncc2C(=O)c2ccc(Br)cc2)c1 | ? | -3.0% | 119.7% | -29.4%
CCn1c(CNC(=O)Cc2ccc(OC)cc2)nnc1SCC(=O)Nc1ccc(C(=O)O)cc1 | 39.7% | 0.4% | -4.9% | -15.2%
COc1ccc(OCC(O)Cn2c(Nc3cccc(C)c3)nc3c2c(=O)n(C)c(=O)n3C)cc1 (stereo not given) | 2.33µM* | -0.3% | -5.7% | 3.29µM*
SMILES | Pf growth 48h | SARS PLpro yeast | AMA1 RON2 block | Pf growth 96h
Cc1ccc(C)c(OCCCC(=O)N2CCOCC2)c1 | 45.9% | -0.9% | 6.2% | 27.7%
COc1ccc(-n2c(C)cc(C(=O)CN3C(=O)NC4(CCCc5sccc54)C3=O)c2C)cc1 (stereo not given) | ? | -17.4% | -14.2% | 4.65µM*
Cc1ccc(CN2CCC(Oc3cccc(C(=O)N(C)CCN(C)C)c3)CC2)cc1C | 9.28µM* | 0.3% | 2.2% | 7.0%
CCn1cc(C(=O)NCCc2ccccc2)c(=O)c2cc(F)c(N3CCN(C)CC3)cc21 | 10.4µM* | 4.3% | -7.4% | ?
Cc1ccc(CC2CC(=O)N(Cc3ccco3)C2=O)cc1 (stereo not given) | -0.3% | 0.0% | -7.0% | 18.5%
Cc1ccccc1Nc1nnc(SCc2cc([N+](=O)[O-])cc3c2OCOC3)s1 | / | 3.3% | -4.4% | 4.65µM*
O=C1/C(=N\S(=O)(=O)c2cccs2)C([n+]2ccccc2)=C([O-])c2ccccc21 | ? | -1.4% | -2.0% | ?
Cc1ccn(S(=O)(=O)c2ccc(N3CCCC3=O)cc2)n1 | -14.4% | 0.6% | 13.6% | ?
COc1ccc(N(CC(=O)NCc2ccccc2)C(=O)CCC(=O)Nc2cc(C)ccn2)c(OC)c1 | 1.65µM* | -0.8% | -8.9% | 0.465µM*
CN(Cc1ccc(Cl)cc1Cl)C(=O)CNC(=O)c1ccc2c(c1)OCO2 | 10.4µM* | -12.1% | -4.2% | 11.7µM*
O=C(/C=C/c1cccc(Cl)c1)c1ccc([N+](=O)[O-])o1 | ? | 4.6% | -28.8% | ?
CSC[C@H]1CN(c2ccccc2)C(=O)[C@@H]1CC(=O)Nc1ccc(Br)cc1 | / | / | -1.6% | /
CCCC(=O)N1CCc2cc(OC)c(OC)cc2C1COc1ccccc1OC (stereo not given) | ? | -0.4% | -2.5% | -12.7%
O=C(CN1CCN(Cc2ccccc2)CC1)NCCc1ccccc1 | 0.0% | 5.7% | 6.6% | 182.9%
N#Cc1cccc(C(c2nnnn2C2CCCC2)N2CCC(Cc3ccccc3)CC2)c1 (stereo not given) | 5.22µM* | -14.9% | -4.9% | -17.9%
CCN1CCCC1CNC(=O)C(=O)NC(C)c1ccccc1 (stereo not given) | 14.4% | 0.0% | -4.5% | 11.7µM*
Cc1cccc(C)c1-n1c(=O)n(Cc2ccccc2)c(=O)c2[nH]cnc21 | 6.2% | 1.7% | -19.3% | -7.7%
CC1CCCC(NC(=O)NC(=O)COC(=O)c2ccc(O)cc2O)C1C (stereo not given) | 7.38µM* | 1.6% | -5.3% | ?
COc1ccc(CCNC(=O)CN2C(=O)COc3ccc(S(=O)(=O)N4CCCC4)cc32)c(OC)c1 | -29.2% | -0.4% | 3.7% | 9.28µM*
COC(=O)CSc1ccc(S(=O)(=O)N2CCOCC2)cc1[N+](=O)[O-] | 20.0% | -9.4% | 12.2% | 10.4µM*
CCNC(=S)NNC(=O)c1cc(-c2cc(C)ccc2C)nc2ccccc12 | ? | 11.7% | 78.3% | 5.22µM*
Cc1noc(C)c1COc1cccc(C(=O)Nc2ccccc2)c1 | ? | 2.0% | -10.6% | ?
COc1cccc(CSc2nnnn2-c2ccc(O)cc2)c1 | 9.28µM* | -5.0% | -9.3% | ?
O=C(N/N=C/c1ccc(O)c(Br)c1)c1cc2c(ccc3ccccc32)o1 | ? | -2.9% | 15.3% | ?
Cc1oc2c(CN3CCCCC3)c(O)ccc2c(=O)c1-c1ccc(Cl)cc1 | 1.65µM* | 1.6% | -5.9% | ?
O=C(CSCc1ccccc1)N1CCN(c2ccccc2)CC1 | 71.7% | 16.2% | 4.3% | ?
CCCN(CCC)c1nc2ccccc2nc1C(C#N)C(=O)OCCOC (stereo not given) | ? | / | -6.8% | 8.1%
Cc1ccc(-c2nnc(SCC(=O)Nc3sc(C)c(C)c3C#N)n2C)cc1 | 22.2% | 5.0% | 3.4% | -21.8%
CCCCN1C(=O)CC(C(=O)O)C1c1ccc(OC)cc1 (stereo not given) | / | 1.0% | -1.5% | 30.0%
